SMARCA2 act: SMARCA2 (BRM) function activators, primary screen, cell-based, luminescence, high throughput; MG213 cells, MMTV-luciferase reporter, dexamethasone, overnight; activation, % at 9.1 µM; 370,000 compounds, 1% hits; AID 652017, 2013; in the data active means activation above about 7.8%;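 further: 0% = vehicle wells and 100% = reference activator wells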
hcDAF12 agonist: H. contortus DAF-12 nuclear receptor activators, primary screen, cell-based, luminescence, HEK293, lit1-tk-luc reporter. activation, % at 6.8 µM. HEK293 hcDAF-12 lit1-tk-luc reporter; 0% DMSO, 100% Δ7-dafachronic acid. 370,000 compounds, 1.4% hits;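 active means activation above the mean of all tested compounds plus 3 SD, cut at about 5.5% in these data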;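 further: 100% = response to 3 µM Δ7-dafachronic acid high control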
ssDAF12 agonist: S. stercoralis DAF-12 nuclear receptor activators, primary screen, cell-based, luminescence, HEK293, GRIP1 co-expression, lit1-tk-luc. Nuclear hormone receptor DAF-12 (Strongyloides stercoralis). HEK293 ssDAF-12/GRIP1 lit1-tk-luc reporter; % of 3 µM dafachronic acid response. activation, % at 6.8 µM. 370,000 compounds, 1% hits;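 active means activation above the mean over all tested compounds plus 3 SD, cut at about 0.9% in these data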;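 further: 0% = DMSO-only wells and 100% = 3 µM delta7-dafachronic acid wells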
hgDAF12 agonist: H. glycines DAF-12 receptor agonists, primary screen, cell-based, luminescence, HEK293, GAL4 fusion, UAS-luciferase; HEK293 GAL4-hgDAF12 UAS-luciferase reporter, agonist luminescence; normalized to butyrate control; activation, % at 6.8 µM; 370,000 compounds, 1.8% hits; AID 687014, 2013;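 active means activation above a cutoff set at the mean of all screened compounds plus 3 SD, cut at about 10% in these data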;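 further: 0% = DMSO wells and 100% = sodium butyrate wells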
DAX1 inh-1: DAX1 (NR0B1) inhibitors, primary screen, cell-based, HEK293, Gal4-DAX1, luciferase luminescence | HEK293 Gal4-DAX1 luciferase reporter | 340,000 compounds, 0.99% hits | Nuclear receptor subfamily 0 group B member 1 (Homo sapiens), P51843 | inhibition, % at 6.75 µM;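 active means inhibition above the mean over all tested compounds plus 3 SD, cut at about 4.2% in these data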;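 further: 0% = DAX1-transfected cells with DMSO and 100% = empty-vector control cells with DMSO; inhibition shows as a rise in luminescence from relieved DAX1 repression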
Target sequence (P51843 207-470 limits assumed): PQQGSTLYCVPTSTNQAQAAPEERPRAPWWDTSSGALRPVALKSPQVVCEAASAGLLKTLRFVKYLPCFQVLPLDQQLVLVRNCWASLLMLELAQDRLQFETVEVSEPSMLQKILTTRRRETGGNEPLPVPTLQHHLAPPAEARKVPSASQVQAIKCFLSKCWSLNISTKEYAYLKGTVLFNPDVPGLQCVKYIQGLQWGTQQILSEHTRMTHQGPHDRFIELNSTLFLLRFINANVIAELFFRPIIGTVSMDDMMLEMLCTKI
DAX1 inh-2: DAX1 (NR0B1) inhibitors on StAR promoter, primary screen, cell-based, luminescence, SF-1 (NR5A1), full-length DAX-1; HEK293T StAR-luciferase reporter, SF-1/DAX-1 repression relief; inhibition, % at 6.8 µM; 370,000 compounds, 1.1% hits;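 active means inhibition above the mean over all tested compounds plus 3 SD, cut at about 3.6% in these data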;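 further: 0% = DAX-1 cells with DMSO and 100% = cells lacking DAX-1 with DMSO; higher inhibition means more luminescence from relief of DAX-1 repression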
An asterisk follows results filed as active; · = not tested or not shown. Only some compounds are listed: those with a hit (about 4.8% of all), similar ones and a draw of the others.

SMILES	SMARCA2 act	hcDAF12 agonist	ssDAF12 agonist	hgDAF12 agonist	DAX1 inh-1	DAX1 inh-2
O=C(COc1cccc(C(F)(F)F)c1)NCC(c1cccs1)N1CCOCC1 (stereo not drawn)	0.7	-1.4	-1.2	-1.1	0.8	-0.2
CN(CCCNC(=O)c1cn(C)c2ccc(S(=O)(=O)N(C)C)cc2c1=O)c1ccccc1	1.1	-0.8	-0.5	1.4	5.3*	-2.2
CC(=O)c1cc(F)ccc1OCC(=O)N1CCCc2ccccc21	5.3	-0.2	-0.6	0.8	2.3	-0.1
CCCCN(C(=O)c1ccc(S(=O)(=O)N(C)C)cc1)c1nc2ccccc2s1	-1.4	0.4	-1.2	0.1	0.0	0.0
O=C(NNC(=O)c1c(O)c2ccccc2[nH]c1=O)c1ccccc1Br	3.2	2.0	0.9*	0.9	0.1	0.0
Oc1ccccc1CNc1ccc(Br)cn1	6.3	4.0	-0.9	11.7*	2.2	1.0
CC(=O)Nc1ccc(S(=O)(=O)N2CCC(c3nc4ccc(C)cc4[nH]3)CC2)cc1	-3.2	-0.8	-2.0	0.4	4.4*	-0.4
Cc1sc2nc(CSC(C)C(=O)NC3(C#N)CCCCC3)[nH]c(=O)c2c1C (stereo not drawn)	-0.2	2.3	-1.3	-1.6	0.8	-0.2
CC(C)CC(=O)Nc1ccc(-c2nc3ccccc3c(=O)o2)cc1	3.2	-1.7	-1.0	-1.6	-1.6	-0.1
CC(=O)N1CCN(c2ccc(NC(=S)NC(=O)c3ccccc3)cc2)CC1	-3.3	3.5	-0.1	-3.4	0.2	-0.4
COc1cc(-c2cc(NC=O)c3ncc(-c4ccccc4)n3c2)cc(OC)c1OC	-1.2	-2.5	-1.1	-2.5	·	-1.1
Cc1ccc(O)c(C(=O)CC(=O)c2ccc(C(C)(C)C)cc2)c1	0.6	1.5	-0.7	11.5*	2.7	1.1
COc1ccc(C)c2sc(=NC(=O)c3ccc(C(C)=O)cc3)n(C)c12	2.6	2.1	0.1	12.5*	4.7*	1.6
O=C(O)c1cccc2c1-c1ccccc1/C2=N\Nc1ccccc1	5.3	4.3	-0.5	8.5	5.4*	0.7
O=S1(=O)c2ccc(N3CC[C@H](O)C3)cc2OCCCN1C1CC1	-0.8	-2.4	-1.2	0.3	·	-0.6
CCCS(=O)(=O)NC(=O)C1(C)CCN(C(=O)c2cc(C(C)(C)C)nn2C)C1 (stereo not drawn)	-2.6	1.7	-0.8	0.4	·	-0.1
CC1=C(CC(=O)O)c2cc(F)ccc2C1=Cc1ccc(S(C)(=O)=O)cc1	0.3	-0.4	-0.6	2.1	-0.5	-0.6
O=C(O)[C@H]1CCCN1C(=O)c1ccccc1N1C(=O)[C@@H]2Cc3c([nH]c4ccccc34)C(c3cccc(Cl)c3)N2C1=O (stereo partly drawn)	2.6	5.5	0.3	0.1	3.8	0.9
C/C(=N\Nc1ccc(C(=O)O)cc1)c1ccc2c(c1)Nc1ccccc1S2	0.8	-0.4	-2.0	-0.1	6.1*	-0.1
Nc1nc2ccccc2n1/N=C/c1ccc(Br)cc1	5.4	3.3	-0.5	12.0*	1.5	2.5
NC(=O)Nc1ccccc1C(=O)N1CCC(O)(c2ccc(Cl)cc2)CC1	·	·	·	·	5.4*	·
CS(=O)(=O)c1ccc2nc(NC(=O)C3COc4ccccc4O3)sc2c1 (stereo not drawn)	5.4	-0.2	-0.7	3.0	0.0	1.2
COc1ccc(/C=N/NC(=S)Nc2cccc(C(=O)O)c2)cc1OC	-1.3	-1.0	-0.3	-0.6	-3.1	0.5
CC(=O)c1sc(NC(=O)C2CC(=O)N(Cc3ccccc3)C2)nc1-c1ccccc1 (stereo not drawn)	-1.9	1.2	-0.9	-0.5	-0.2	-2.7
O=C(N/N=C/c1c[nH]c2ccccc12)c1cc(Br)ccc1O	4.5	5.3	1.3*	9.9	-1.1	0.2
SMILES	SMARCA2 act	hcDAF12 agonist	ssDAF12 agonist	hgDAF12 agonist	DAX1 inh-1	DAX1 inh-2
O=C(c1cc2cc(F)ccc2[nH]1)N(Cc1cccnc1)CC1CCCN(C2CCCCC2)C1 (stereo not drawn)	-2.1	2.7	0.0	1.0	0.9	2.5
CCOn1c(=O)c(-c2cccs2)[n+]([O-])c2ccccc21	1.1	0.9	-1.1	0.1	5.2*	-0.9
CC(=O)c1ccc(NS(=O)(=O)c2ccc(N/C=C/C(=O)c3ccc(F)cc3)cc2)cc1	7.8	2.5	-0.3	4.7	-0.9	1.0
Cc1cccc(C(=O)NNC(=O)c2ccc(O)cc2)c1	-0.8	-2.7	-1.5	0.2	2.4	0.0
O=[N+]([O-])c1cccc(-c2nc3ccc([N+](=O)[O-])cc3[nH]2)c1	0.8	0.9	-1.5	3.0	1.4	0.5
CC(C)c1ccc(NC(=O)Nc2cc3sccc3n2C)cc1	1.1	6.0*	0.7	2.6	-0.2	-0.3
CC(C)NC(=S)Nc1ccc2[nH]c(=O)[nH]c2c1	1.8	-2.0	-1.4	2.9	4.5*	-0.3
O=C(NC(=S)Nc1cccc(Cl)c1Cl)C1CC1	1.2	0.7	-0.7	2.5	1.5	-0.8
COc1ccc(CN2CCNC(=O)C2CC(=O)N2CCCO2)c(OC)c1 (stereo not drawn)	-0.6	0.0	-1.5	0.3	-0.8	0.7
CCOC(=O)[C@]12CCC=C1N(Cc1ccccc1)C(=O)[C@H](CC(=O)NCC1CCCCC1)C2	-3.0	0.2	-1.6	-1.7	·	-0.3
O=C(Cn1nnc(-c2ccc(N3CCOCC3)cc2)n1)c1cccc(F)c1	-6.0	-1.6	-1.3	-1.3	·	-0.7
CCN(CC)C(=O)c1sc2nc(-c3ccc(OC)cc3)cn2c1C	2.9	1.9	-0.6	13.0*	1.4	3.6
COc1ccc(CCNC(=O)COc2ccc3c(C)cc(=O)oc3c2)cc1	2.6	1.3	-0.7	3.9	-1.1	-0.3
O=C(NCc1ccccc1)OC1CC2CC1[C@H]1CCCCN1C2=O (stereo partly drawn)	0.2	-0.9	-0.8	-0.5	·	-0.6
Cc1nc(N)sc1C(=O)N/N=C/c1c[nH]c2ccccc12	0.6	4.5	-0.6	10.7*	-1.1	0.1
Cn1c(-c2ccc(F)cc2)cc2onc(-c3c(F)cccc3Cl)c2c1=O	10.3*	2.4	0.7	11.1*	1.2	2.6
O=C(c1ccc(C#CC2(O)CCCCC2)cc1)N1CCN(C(c2ccccc2)c2ccccc2)CC1	3.8	-1.2	-0.6	4.5	-1.3	-0.8
CCOc1ccccc1NC(=S)N(CCC(C)C)C1CCN(C(C)=O)CC1	-1.9	0.8	-1.5	2.4	4.7*	0.4
CC1CCCC(C)N1C(=O)COC(=O)c1cc(-c2cccs2)nn1-c1ccccc1 (stereo not drawn)	-2.3	-0.3	-0.4	-0.3	-1.4	-1.3

Source: PubChem (The Scripps Research Institute Molecular Screening Center)
